In experiment [1] the target is X-box-binding protein 1 (Homo sapiens) (UniProt P17861). As to the kind of experiment: ATG_Xbp1_CIS: Attagene CIS-FACTORIAL HepG2 Assay for human X-box Binding Protein 1 (XBP1) (AID 2282972). Conditions: HepG2 XBP1 cis-element reporter, Attagene multiplex; actives raise or lower the signal. In outline: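 Read-out: fluorescent reporter mRNA fragments resolved by capillary electrophoresis after RT-PCR. Human HepG2 liver cells carried transfected cis-promoter reporter units and were exposed to chemicals for 24 hours. Gain or loss of signal fitted relative to DMSO baseline.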

The nature of experiment [2]: ATG_XTT_Cytotoxicity: Cytotoxicity Assessment in the Attagene TRANS-FACTORIAL HepG2 Assay (AID 2283584; active = hit-call score of the fitted dose curve at least 0.9, where 1 is the maximum). In outline: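 HepG2 cells transiently transfected with GAL4-UAS multiple reporter units, dosed 24 h; cytotoxicity read by XTT as loss of signal versus DMSO baseline.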
Experiment [3] can be described thus: BSK_3C_Proliferation: Cell Proliferation Assessment in the BioMAP Diversity Plus: 3C Assay (AID 2283006).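 For AC50: potency may reflect either rise or fall in cell number versus DMSO.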 The settings on record: primary human endothelial cells (HUVEC). The method, boiled down: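 Proliferation as total protein: sulforhodamine B (0.1%) stain of TCA-fixed subconfluent human umbilical vein endothelial cells, absorbance 560 nm, 48 h after dosing. Activity fitted in both directions against DMSO baseline.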

Experiment [4] can be described thus: BSK_LPS_SRB: Viability Assessment in the BioMAP Diversity Plus: LPS Assay (AID 2283079).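 Note: total protein by sulforhodamine B absorbance as a cytotoxicity measure; measured one day after compound addition; fitted in both directions against DMSO so loss or gain of signal counts.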 The settings on record: primary human HUVEC with PBMC. In outline:
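Co-culture of human umbilical vein endothelial cells and PBMC, read 24 h after dosing. Total protein by 0.1% SRB staining after 10% TCA fixation, absorbance at 560 nm; bidirectional fit against DMSO.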

Read-out in experiment [5]: Tumor necrosis factor (Homo sapiens) (UniProt P01375)
As to the kind of experiment: BSK_LPS_TNFa: BioMAP Diversity Plus: LPS Assay for Tumour Necrosis Factor alpha (TNFa) Biomarker Activity (AID 2283085). Conditions: primary human HUVEC with PBMC; actives raise or lower the signal. In outline:
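TNFa was quantified by ELISA in LPS-activated co-cultures of human endothelial cells and PBMC, 24 h post-dosing. Both increases and decreases versus DMSO were fitted.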

Read-out in experiment [6]: Vascular cell adhesion molecule 1 (VCAM1), VCAM1 (gene 7412)
The experiment is described as follows: BSK_LPS_VCAM1: BioMAP Diversity Plus: LPS Assay for Vascular cell adhesion molecule 1 (VCAM1) Biomarker Activity (AID 2283086). The settings on record: primary human HUVEC with PBMC; actives raise or lower the signal. The method, boiled down:
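VCAM-1 quantified by ELISA in an LPS-activated co-culture of human endothelial cells and peripheral blood mononuclear cells, read 24 h post-treatment. Fitted in both directions versus DMSO; parallel SRB staining flags overt cytotoxicity.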

Read-out in experiment [7]: Monocyte Chemoattractant Protein-1 (MCP1), CCL2 (gene 6347)
The experiment is described as follows: BSK_SAg_MCP1: BioMAP Diversity Plus: SAg Assay for Monocyte Chemoattractant Protein-1 (MCP1) Biomarker Activity (AID 2283090). Conditions: primary human HUVEC with PBMC; actives raise or lower the signal. The method, boiled down:
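Values derive from bidirectional fitting of ELISA-measured MCP1 against DMSO controls. Readings were taken 24 h after dosing human vascular endothelial cells co-cultured with peripheral blood mononuclear cells under superantigen stimulation.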

Read-out in experiment [8]: E-selectin (Homo sapiens) (UniProt P16581)
The experiment is described as follows: BSK_SAg_Eselectin: BioMAP Diversity Plus: SAg Assay for Eselectin Biomarker Activity (AID 2283091). The settings on record: primary human HUVEC with PBMC; actives raise or lower the signal. In outline:
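Human umbilical vein endothelial cells co-cultured with peripheral blood mononuclear cells, SAg system. E-selectin is measured by ELISA 24 h after dosing and fitted bidirectionally against DMSO. Cytotoxicity is checked by SRB staining of parallel cultures.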

Read-out in experiment [9]: Monokine induced gamma interferon (MIG), CXCL9 (gene 4283)
As to the kind of experiment: BSK_SAg_MIG: BioMAP Diversity Plus: SAg Assay for Monokine induced gamma interferon (MIG) Biomarker Activity (AID 2283092). Conditions: primary human HUVEC with PBMC; actives raise or lower the signal. In outline: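 Measures CXCL9 protein by ELISA in a human vascular primary-cell co-culture (umbilical vein endothelium with PBMC) 24 h after chemical addition. Activity is scored up or down from the DMSO control.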

Read-out in experiment [10]: Interleukin-8 (IL8), CXCL8 (gene 3576)
As to the kind of experiment: BSK_SAg_IL8: BioMAP Diversity Plus: SAg Assay for Interleukin-8 (IL8) Biomarker Activity (AID 2283094). The settings on record: primary human HUVEC with PBMC; actives raise or lower the signal. The method, boiled down:
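ELISA readout of IL-8 from a superantigen-activated endothelial/PBMC primary human co-culture, taken 24 h post-dosing and fitted in both directions against DMSO; parallel SRB total-protein staining flags overt cytotoxicity.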

Experiment [11] in a line: BSK_SAg_Proliferation: Cell Proliferation Assessment in the BioMAP Diversity Plus: SAg Assay (AID 2283095).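 Note: relative cell number as total protein by SRB absorbance in sub-confluent culture.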 Conditions: primary human HUVEC with PBMC. The method, boiled down:
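Relative cell number in the endothelial cell/PBMC co-culture was quantified at 96 h by SRB staining (0.1% SRB, 10% TCA fixation, read at 560 nm). Curves were fitted in both directions relative to DMSO baseline.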

Experiment [12] is described as follows: BSK_SAg_SRB: Viability Assessment in the BioMAP Diversity Plus: SAg Assay (AID 2283096).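 Note: cells read one day after compound addition; hits may be either gain or loss of signal compared with DMSO.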 The settings on record: primary human HUVEC with PBMC. The method, boiled down: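 This overt-cytotoxicity endpoint quantifies protein in human endothelial/PBMC co-cultures at 24 h using SRB absorbance (560 nm) after trichloroacetic acid fixation. Values reflect signal change from the DMSO negative control, fitted bidirectionally.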

Read-out in experiment [13]: Interferon-inducible T-cell alpha chemoattractant (ITAC), CXCL11 (gene 6373)
The experiment is described as follows: BSK_hDFCGF_ITAC: BioMAP Diversity Plus: hDFCGF Assay for Interferon-inducible T-cell alpha chemoattractant (ITAC) Biomarker Activity (AID 2284251). The settings on record: primary human foreskin fibroblasts. The method, boiled down:
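Chemical dosing of primary human foreskin fibroblast cultures preceded ELISA measurement of I-TAC at 24 h. Response was analysed in the positive direction using DMSO as baseline, while parallel SRB staining measured cytotoxicity.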

Read-out in experiment [14]: Intercellular Adhesion Molecule 1 (ICAM1), ICAM1 (gene 3383)
The experiment is described as follows: BSK_BE3C_ICAM1: BioMAP Diversity Plus: BE3C Assay for Intercellular Adhesion Molecule 1 (ICAM1) Biomarker Activity (AID 2284278).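 Note: cell-surface ICAM-1 protein level quantified by ELISA.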 Conditions: primary human bronchial epithelial cells. The method, boiled down: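 ICAM-1 quantified by ELISA and fitted against DMSO baseline, 24 h post-dosing in BE3C cultures of primary human lung bronchial epithelial cells. Cytotoxicity checked in parallel cultures by total protein SRB staining.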

Read-out in experiment [15]: Epidermal growth factor receptor (EGFR), EGFR (gene 1956)
As to the kind of experiment: BSK_BE3C_EGFR: BioMAP Diversity Plus: BE3C Assay for Epidermal growth factor receptor (EGFR) Biomarker Activity (AID 2284281). Conditions: primary human bronchial epithelial cells. In outline:
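Measured 24 h after dosing in primary human bronchial epithelial cultures, EGFR was read by ELISA; gain of signal over DMSO control defined activity.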

Read-out in experiment [16]: KRT18 (gene 3875)
As to the kind of experiment: BSK_BE3C_Keratin818: BioMAP Diversity Plus: BE3C Assay for Keratin 818 Biomarker Activity (AID 2284282). Conditions: primary human bronchial epithelial cells. The method, boiled down:
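ELISA readout of Keratin 8/18 in human primary bronchial epithelial cultures after 24 h chemical exposure, DMSO baseline. Parallel SRB staining (0.1%, TCA-fixed, 560 nm) served as cytotoxicity check.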

Read-out in experiment [17]: Matrix Metallopeptidase 9 (MMP9), MMP9 (gene 4318)
As to the kind of experiment: BSK_BE3C_MMP9: BioMAP Diversity Plus: BE3C Assay for Matrix Metallopeptidase 9 (MMP9) Biomarker Activity (AID 2284283). The settings on record: primary human bronchial epithelial cells. The method, boiled down:
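Human primary bronchial epithelial cells exposed 24 h to compound. MMP9 quantified by ELISA. SRB total-protein staining of parallel cultures assesses cytotoxicity. Positive-direction fit relative to DMSO.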

Read-out in experiment [18]: TIMP metallopeptidase inhibitor 2 (TIMP2), TIMP2 (gene 7077)
The experiment is described as follows: BSK_hDFCGF_TIMP2: BioMAP Diversity Plus: hDFCGF Assay for TIMP metallopeptidase inhibitor 2 (TIMP2) Biomarker Activity (AID 2284289). Conditions: primary human foreskin fibroblasts. The method, boiled down:
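Primary human foreskin fibroblasts in the hDFCGF system, dosed for 24 h; TIMP-2 level measured by ELISA, fitted in the positive direction against DMSO; cytotoxicity checked in parallel by sulforhodamine B total protein staining.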

Read-out in experiment [19]: Thrombomodulin, THBD (gene 7056)
As to the kind of experiment: BSK_LPS_Thrombomodulin: BioMAP Diversity Plus: LPS Assay for Thrombomodulin Biomarker Activity (AID 2284296). Conditions: primary human HUVEC with PBMC. In outline:
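Thrombomodulin on the surface of LPS-activated endothelial/PBMC co-cultures was quantified by ELISA at 24 hours post-dosing, with DMSO as baseline. Parallel SRB total-protein staining flagged overt cytotoxicity.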

The target in experiment [20] is mouse Estrogen Receptor alpha (Era), Esr1 (gene 13982) (UniProt P19785). The experiment is described as follows: NVS_NR_mERa: NovaScreen (NVS) Nuclear Receptor Binding Assay for mouse Estrogen Receptor alpha (Era) (AID 2283378; active = hit-call score of the fitted dose curve at least 0.9, where 1 is the maximum;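 note: hit means loss of bound radioligand signal relative to DMSO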). The method, boiled down:
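Cell-free radioligand competitive displacement binding, read by filter-based scintillation counting 18 h after dosing. Primary screen run in duplicate at 25 uM, actives retested in concentration series; loss of signal versus DMSO.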

“And” between values parts separate entries of the source, which are not always exact repeats. Identical values can stand only once. Results filed as inconclusive are left out. A structure can be active in one record and inactive in another. The source made the active and inactive calls. Rule for the calls, unless noted: active = hit-call score of the fitted dose curve at least 0.9, where 1 is the maximum; inactive = score below 0.9.

Chain of mouse Estrogen Receptor alpha (Era), Esr1 (gene 13982) (P19785 whole entry, looked up): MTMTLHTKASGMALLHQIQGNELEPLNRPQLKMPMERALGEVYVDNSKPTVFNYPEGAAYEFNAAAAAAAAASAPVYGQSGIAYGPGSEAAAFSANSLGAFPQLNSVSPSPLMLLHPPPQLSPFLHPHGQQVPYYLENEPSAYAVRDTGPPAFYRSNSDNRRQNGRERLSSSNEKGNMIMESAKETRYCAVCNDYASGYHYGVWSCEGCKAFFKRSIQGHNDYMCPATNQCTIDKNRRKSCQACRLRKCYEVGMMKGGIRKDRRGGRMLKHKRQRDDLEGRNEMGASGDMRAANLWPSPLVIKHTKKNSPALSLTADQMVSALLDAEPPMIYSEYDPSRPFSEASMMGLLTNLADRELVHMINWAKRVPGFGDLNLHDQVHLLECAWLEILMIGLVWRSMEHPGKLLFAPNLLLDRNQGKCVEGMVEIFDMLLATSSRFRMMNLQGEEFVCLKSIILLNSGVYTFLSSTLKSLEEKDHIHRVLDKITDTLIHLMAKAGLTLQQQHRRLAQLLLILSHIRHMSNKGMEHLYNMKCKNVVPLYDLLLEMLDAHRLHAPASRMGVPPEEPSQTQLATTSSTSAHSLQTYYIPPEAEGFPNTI
Chain of E-selectin (Homo sapiens) (P16581 whole entry, looked up): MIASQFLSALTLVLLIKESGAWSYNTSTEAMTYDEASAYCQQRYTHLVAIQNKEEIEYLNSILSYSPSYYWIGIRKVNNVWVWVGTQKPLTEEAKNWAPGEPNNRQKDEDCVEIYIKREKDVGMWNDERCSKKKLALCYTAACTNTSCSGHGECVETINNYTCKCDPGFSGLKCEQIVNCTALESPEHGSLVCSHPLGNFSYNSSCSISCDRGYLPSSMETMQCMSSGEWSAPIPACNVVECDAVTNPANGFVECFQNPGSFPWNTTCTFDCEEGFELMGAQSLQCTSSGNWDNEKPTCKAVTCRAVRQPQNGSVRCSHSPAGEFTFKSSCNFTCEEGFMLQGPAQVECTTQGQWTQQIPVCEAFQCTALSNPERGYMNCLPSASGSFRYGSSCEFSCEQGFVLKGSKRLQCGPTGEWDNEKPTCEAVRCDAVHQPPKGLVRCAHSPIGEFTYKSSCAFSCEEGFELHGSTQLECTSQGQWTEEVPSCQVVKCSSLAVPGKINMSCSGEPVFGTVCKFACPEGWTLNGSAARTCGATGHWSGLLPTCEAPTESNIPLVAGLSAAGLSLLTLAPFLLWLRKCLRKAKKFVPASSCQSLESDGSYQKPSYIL
Chain of Tumor necrosis factor (Homo sapiens) (P01375 whole entry, looked up): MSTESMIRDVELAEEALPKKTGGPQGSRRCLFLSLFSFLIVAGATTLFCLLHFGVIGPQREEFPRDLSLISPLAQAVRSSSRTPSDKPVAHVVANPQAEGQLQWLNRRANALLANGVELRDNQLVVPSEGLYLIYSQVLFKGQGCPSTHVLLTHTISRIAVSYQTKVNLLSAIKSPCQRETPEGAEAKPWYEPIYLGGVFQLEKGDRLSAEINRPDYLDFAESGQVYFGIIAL
Chain of X-box-binding protein 1 (Homo sapiens) (P17861 whole entry, looked up, the tested form may be a part): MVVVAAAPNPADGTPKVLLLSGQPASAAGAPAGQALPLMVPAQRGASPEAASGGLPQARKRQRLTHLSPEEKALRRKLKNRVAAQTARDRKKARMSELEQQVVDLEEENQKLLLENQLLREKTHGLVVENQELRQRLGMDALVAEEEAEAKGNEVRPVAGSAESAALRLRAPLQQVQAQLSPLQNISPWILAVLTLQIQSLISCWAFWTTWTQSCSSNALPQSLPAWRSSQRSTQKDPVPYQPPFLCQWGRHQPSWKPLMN

On to `O=C(O)/C=C\C(=O)O`, for which the outcome in experiment [1] and in experiment [2] was inactive.
Usually AC50 stands for the concentration at which the activity in the assay is half-maximal. Regarding `COc1ccc(C(=O)c2ccccc2O)c(O)c1`, the concentration at half-maximal activity (AC50) in experiment [3] was 23.6 µM (active); in [10] it was 29.5 µM (active) and 24.6 µM (active); in [13], 28.3 µM (active); in [17], 10.2 µM (active) and 17.3 µM (active). Moreover, the outcome in experiment [4], in experiment [5], in experiment [6], in experiment [7], in experiment [8] and in experiment [9] was inactive. For the same molecule, the result in experiment [11], in [12], in [13], in experiment [14], in experiment [15] and in experiment [16] was inactive. Besides, the result in experiment [18] and in experiment [19] was inactive.
As to `CC[N+](CC)(CC(=O)Nc1c(C)cccc1C)Cc1ccccc1` (tested in a mixture with another compound), the outcome in [1], in experiment [3], in [4], in experiment [5], in [6] and in experiment [7] was inactive. The result in experiment [8], in experiment [9], in experiment [10], in experiment [11], in experiment [12] and in experiment [2] was inactive. Besides, the result in experiment [13], in experiment [14], in experiment [15], in [16], in experiment [17] and in experiment [18] was inactive. Also, in experiment [19], the outcome was inactive.
Regarding `C1CN(CCOCCN2CCOCC2)CCO1`, the result in [3], in experiment [4], in experiment [5], in experiment [6], in experiment [7] and in [8] was inactive. Further, the result in experiment [9], in experiment [10], in experiment [11], in experiment [12], in [13] and in experiment [14] was inactive. Further, the result in experiment [15], in [16], in experiment [17], in experiment [18] and in experiment [19] was inactive.
As to `CC(=O)CC(=O)OC(C)(C)C`, in experiment [20], the outcome was inactive.
Still for that read-out and setting: under `COC(=O)CCCC(=O)O` stands “inactive”.
On the same count and under the same terms, under `CNC(=O)Nc1ccc(Cl)c(Cl)c1` stands “inactive”.
Same read-out and setting: under `CCCCCCCCOCCCN` stands “inactive”; under `CC(C)CC(=O)C1C(=O)c2ccccc2C1=O`, “inactive”; under `Cc1cccc(NC(=S)N(C)C)c1`, “inactive”.
Regarding `COc1ccc(COC=O)cc1`, in experiment [20], the call was inactive.
In the case of `Cc1oc(C)c(C(=O)Nc2ccccc2)c1C`, the call in experiment [20] was inactive.

For the origin of these results see PubChem BioAssay (EPA / NIEHS).
